Assay results published in PubChem BioAssay (NCI).
Compounds without any hit were thinned out: in the full panel of roughly 83,000, 20% have a hit.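 How to read the values: 0–100, growth inhibition (40 = 60% inhibited); 0, no net growth; -100 to 0, cell death (-40 = 40% of starting cells died; -100 = all dead).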 Calls of active or inactive are those of the source. The calls were made as follows: active = growth percent below 10; inactive = the rest.

Assays:
Assay in all cases: NCI-60 one-dose screen, 48 h (100 = growth as untreated, 0 = no growth, -100 = all killed)
Settings in all cases: 10 µM unless noted
NCI-H23 lung = system: NCI-H23 lung
NCI-H322M lung = system: NCI-H322M lung
NCI-H460 lung = system: NCI-H460 lung
HOP-92 NSCLC = system: HOP-92 NSCLC
NCI-H522 lung = system: NCI-H522 lung
A549/ATCC NSCLC = system: A549/ATCC NSCLC
786-0 renal = system: 786-0 renal
DU-145 prostate = system: DU-145 prostate
K-562 leukemia = system: K-562 leukemia
MALME-3M melanoma = system: MALME-3M melanoma
MDA-MB-231 breast = system: MDA-MB-231 breast
RXF 393 renal = system: RXF 393 renal
SF-268 CNS = system: SF-268 CNS
SF-295 CNS = system: SF-295 CNS
SF-539 CNS = system: SF-539 CNS
UACC-257 melanoma = system: UACC-257 melanoma
M14 melanoma = system: M14 melanoma
HCT-15 colon = system: HCT-15 colon
COLO 205 colon = system: COLO 205 colon
HOP-62 NSCLC = system: HOP-62 NSCLC

Measured: growth

Cn1c(/C=C(\C#N)c2cccc(C(F)(F)F)c2)nc2c(N3CCOCC3)nc(Cl)nc21
active: HOP-92 NSCLC -77.4% | NCI-H522 lung -56% | 786-0 renal -74.2% | DU-145 prostate -80.3% | K-562 leukemia -12.2% | MALME-3M melanoma -21.8% | MDA-MB-231 breast -70.1% | RXF 393 renal -92.2% | SF-268 CNS -50.8% | SF-539 CNS -79.9% | UACC-257 melanoma -64.5% | M14 melanoma -77.3% | HCT-15 colon -37.3%
inactive: NCI-H23 lung 16% | NCI-H322M lung 63.1% | NCI-H460 lung 26.7% | A549/ATCC NSCLC 33.6% | SF-295 CNS 85.1%

COc1cccc(/C=C/C(=O)c2c(C)nc3ccccc3c2/C=C/c2ccccc2)c1OC
active: NCI-H460 lung 2.78% | NCI-H522 lung 3.88% | DU-145 prostate 4.24% | K-562 leukemia 9.13% | HCT-15 colon 5.81%
inactive: NCI-H23 lung 31.2% | NCI-H322M lung 45.3% | HOP-92 NSCLC 60.7% | A549/ATCC NSCLC 30.9% | 786-0 renal 42.4% | COLO 205 colon 56.3% | MALME-3M melanoma 69.1% | MDA-MB-231 breast 20.9% | RXF 393 renal 15.4% | SF-268 CNS 38.8% | SF-295 CNS 46.5% | SF-539 CNS 58.8% | UACC-257 melanoma 46.1% | M14 melanoma 36.3%

COC(=O)/C(CCC=C(C)C)=C1\[C@@H](OC(C)=O)C[C@@]2(C)[C@H]1C[C@@H](O)[C@H]1[C@@]3(C)CC[C@H](NCCCNCCCCNCCCN)[C@@H](C)[C@@H]3CC[C@@]12C
inactive: NCI-H23 lung 61.4% | NCI-H322M lung 67.9% | NCI-H460 lung 19.4% | HOP-92 NSCLC 52.6% | NCI-H522 lung 93.7% | A549/ATCC NSCLC 62.1% | 786-0 renal 44.8% | COLO 205 colon 21.6% | DU-145 prostate 70.5% | K-562 leukemia 33.4% | MALME-3M melanoma 47.2% | MDA-MB-231 breast 56% | RXF 393 renal 75.8% | SF-268 CNS 81.3% | SF-295 CNS 41.9% | SF-539 CNS 66% | UACC-257 melanoma 91.9% | M14 melanoma 40% | HCT-15 colon 76.8%

COc1ccc(/C=C2\NC(=O)NC2=O)cc1O
inactive: NCI-H23 lung 98.1% | NCI-H322M lung 109% | NCI-H460 lung 98.4% | HOP-92 NSCLC 89.2% | NCI-H522 lung 98% | A549/ATCC NSCLC 99.1% | 786-0 renal 97.8% | COLO 205 colon 117% | DU-145 prostate 116% | K-562 leukemia 106% | MALME-3M melanoma 105% | MDA-MB-231 breast 114% | RXF 393 renal 111% | SF-268 CNS 106% | SF-295 CNS 94.2% | SF-539 CNS 106% | UACC-257 melanoma 99.4% | M14 melanoma 89.8% | HCT-15 colon 99%

CCOc1ccccc1CN1CCc2nc3cc(C(C)(C)C)[nH]n3c(=O)c2C1
inactive: NCI-H23 lung 97% | NCI-H322M lung 101% | NCI-H460 lung 107% | HOP-92 NSCLC 112% | NCI-H522 lung 77.1% | A549/ATCC NSCLC 112% | 786-0 renal 90.8% | COLO 205 colon 112% | DU-145 prostate 115% | K-562 leukemia 87.2% | MALME-3M melanoma 107% | MDA-MB-231 breast 92.3% | RXF 393 renal 93.5% | SF-268 CNS 105% | SF-539 CNS 93.7% | UACC-257 melanoma 108% | M14 melanoma 91.6% | HCT-15 colon 97.4%

Cc1ccc(C)c(-c2csc(Nc3ccc(C)c(C)c3)n2)c1
inactive: NCI-H23 lung 57% | NCI-H322M lung 91.1% | NCI-H460 lung 38.5% | HOP-92 NSCLC 27.1% | NCI-H522 lung 65.3% | A549/ATCC NSCLC 43.6% | 786-0 renal 65.9% | MDA-MB-231 breast 39.5% | RXF 393 renal 21.8% | SF-268 CNS 75.5% | SF-539 CNS 25.1% | HCT-15 colon 12.4%
active: COLO 205 colon -54.6% | K-562 leukemia -36.5% | MALME-3M melanoma -86.3% | SF-295 CNS -79.5% | UACC-257 melanoma -58.6% | M14 melanoma -81.3%

COc1ccc(/C=c2\sc3n(c2=O)NC2C(N=3)N(C)C(=O)N2C)cc1 (stereo not drawn)
inactive: NCI-H23 lung 96.6% | NCI-H322M lung 92% | NCI-H460 lung 108% | HOP-92 NSCLC 100% | NCI-H522 lung 86.6% | A549/ATCC NSCLC 99.8% | 786-0 renal 97.7% | COLO 205 colon 102% | DU-145 prostate 110% | K-562 leukemia 89.3% | MALME-3M melanoma 97.6% | MDA-MB-231 breast 96.8% | RXF 393 renal 101% | SF-268 CNS 93.5% | SF-295 CNS 100% | SF-539 CNS 95.5% | UACC-257 melanoma 102% | M14 melanoma 96.5% | HCT-15 colon 96.4%

CCN1C(=O)N(CC)C2C1NN=c1s/c(=C3\C(=O)N(C(C)C)c4ccccc43)c(=O)n12 (stereo not drawn)
inactive: NCI-H23 lung 28.8% | NCI-H322M lung 52.6% | HOP-62 NSCLC 38.7% | HOP-92 NSCLC 54% | 786-0 renal 30.6% | MALME-3M melanoma 64.6% | MDA-MB-231 breast 11.3% | RXF 393 renal 35.5% | SF-268 CNS 25.2% | UACC-257 melanoma 57.1% | M14 melanoma 18.9% | HCT-15 colon 12.4%
active: NCI-H460 lung 5.6% | COLO 205 colon -16% | DU-145 prostate 3.71% | K-562 leukemia 7.46% | SF-295 CNS 5.01% | SF-539 CNS -13.2%
